Screening results (PubChem BioAssay)
The list is not random: actives were taken first. Their share in the collection is about 18%.
TDP1 cell CPT: DT40-hTDP1 cell growth loss with CPT. chicken DT40 Tdp1-/-;hTDP1 cells + 20 nM CPT, ATP luminescence, 48 h. Potency, µM (top dose mostly 46.2 µM), without a hit: at the top dose activity change, negative = growth inhibition, most hits filed as inhibitors. 420,000 tested, 12% active; also: potency is read from the fitted curve at half-maximal effect; % is scaled to controls: 0 for no effect and ±100 for the full control effect; nearly all actives have a fitted effect of over 55% in size
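Cell growth measured by CellTiter-Glo luminescence after a minimum 48 h, 37 C compound exposure with 20 nM CPT in Tdp1-knockout DT40 cells stably expressing hTDP1, seeded 400/well; qHTS titration format.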
TGFb inhibitor: TGF-b pathway inhibition; HepG2 CAGA-GFP TGF-b/SMAD3 reporter, GFP fluorescence, 18 h; TGF-beta stimulated, 500 pg/mL final; Potency, µM (highest dose often 46.1 µM), for the others: at the top dose activity, negative = inhibition, usual class: inhibitors; 410,000 tested, 1.2% active; AID 588855; also: potency is read from the fitted curve at half-maximal effect; % is scaled to controls: 0 for no effect and ±100 for the full control effect; nearly all actives have a fitted effect of over 65% in size
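Read-out: total well GFP (ex488/em500-530) summed from mean per-cell fluorescence. Cells: HEPG2 CAGA-GFP, 1% FBS DMEM, 18 h at 37 degrees C with 500 pg/mL final TGF-beta. Unstimulated wells served as the full-inhibition control; stimulated DMSO wells = 0%.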
TDP1 cell noCPT: qHTS for Inhibitors of human tyrosyl-DNA phosphodiesterase 1 (TDP1): qHTS in cells in absence of CPT | DT40 Tdp1-/- hTDP1 cells, no CPT, ATP luminescence, 48 h | Potency, µM (series often up to 46.2 µM), for inactives: at the highest dose activity change, negative = growth inhibition, hits mostly inhibitors | 420,000 tested, 15% active | AID 686978, 2013; also: potency is read from the fitted curve at half-maximal effect; % is scaled to controls: 0 for no effect and ±100 for the full control effect; nearly all actives have a fitted effect of over 55% in size
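Chicken DT40 Tdp1-/- cells stably complemented with human TDP1 were seeded at 400 cells/well with DMSO in place of 20 nM camptothecin. After compound pinning, cells grew at least 48 hr at 37 °C; viability read by CellTiter-Glo luminescence.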
HepG2 viability: counter-screen for TGF-b inhibitors: cytotoxicity in HepG2 cells; 410,000 tested, 0.76% active; HepG2 CAGA-GFP viability, ATP luminescence, 18 h; AID 588856; Potency, µM (series often up to 46.1 µM), without a hit: at the highest dose activity change, negative = cytotoxicity, usual class: cytotoxic; also: potency is read from the fitted curve at half-maximal effect
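HepG2 CAGA-GFP cells (1000/well, DMEM with 1% FBS) received compound, then TGF-beta at 500 pg/mL final, and were incubated 18 hours at 37 degrees C. Viability was read by CellTiter-Glo luminescence. Media-only wells were set as complete cell-killing and DMSO as no toxicity.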
TDP1 inh: inhibitors of human tyrosyl-DNA phosphodiesterase TDP1; Q9NUW8; recombinant TDP1, AlphaScreen DNA substrate cleavage; Potency, µM (titrated, usually from 130 µM), inactives show top-dose activity change, negative = inhibition, usual class: inhibitors; 350,000 tested, 0.28% active; also: potency is read from the fitted curve at half-maximal effect; % is scaled to controls: 0 for no effect and ±100 for the full control effect; nearly all actives have a fitted effect of over 40% in size
Target sequence (Q9NUW8 whole entry, looked up): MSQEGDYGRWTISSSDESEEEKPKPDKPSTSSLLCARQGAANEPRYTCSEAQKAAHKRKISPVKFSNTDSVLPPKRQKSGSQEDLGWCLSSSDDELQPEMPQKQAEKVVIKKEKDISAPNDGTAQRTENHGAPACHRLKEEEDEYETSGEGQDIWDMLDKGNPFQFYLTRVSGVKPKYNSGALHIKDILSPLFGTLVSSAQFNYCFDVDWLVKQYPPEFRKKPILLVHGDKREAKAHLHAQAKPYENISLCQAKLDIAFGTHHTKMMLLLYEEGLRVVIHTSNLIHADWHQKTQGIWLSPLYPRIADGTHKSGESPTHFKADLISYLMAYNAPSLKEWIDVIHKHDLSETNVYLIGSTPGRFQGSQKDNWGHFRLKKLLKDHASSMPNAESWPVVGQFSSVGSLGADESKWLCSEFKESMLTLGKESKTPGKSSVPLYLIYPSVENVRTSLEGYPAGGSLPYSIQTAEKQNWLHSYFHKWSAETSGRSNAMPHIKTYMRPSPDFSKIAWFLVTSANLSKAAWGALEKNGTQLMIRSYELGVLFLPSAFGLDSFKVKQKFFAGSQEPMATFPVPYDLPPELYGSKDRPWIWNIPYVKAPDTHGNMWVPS
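AlphaScreen read-out: signal falls as enzyme removes the 3' tyrosine-FITC from a 5'-biotinylated DNA oligo (15 nM, 5 min, RT). Enzyme was E. coli-made recombinant Tdp1 at 1 nM, exposed to compound for 15 min beforehand; beads 10 ug/ml, 10 min.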
IL1B secr inh: blocks inflammasome-driven IL-1 beta release; THP-1 LPS/ATP IL-1B secretion, AlphaLISA, 16 h; stronger effect = lower value; activity change, % at 57.5 µM; 360,000 tested, 4.7% active; AID 743279; in the data active = activity change below about -50%; inconclusive = mostly about -30% to -49%; also: % is scaled to controls: 0 for no effect and ±100 for the full control effect
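Secreted IL-1B measured by AlphaLISA bead assay after 16 h compound exposure of THP-1 cells; compounds (final up to 57.5 uM) added 1 h before LPS (250 ng/mL) and ATP (1.25 mM) stimulation; lower signal means less secretion.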
Active calls of the source: *; ? = inconclusive; . = no result shown; [ ] = dose if it differs, or a comment. Unless noted, calls follow the shape of the dose curve; as a rule, active = well fitted curve in the direction sought with a large enough effect; inconclusive = small, poorly fitted or top-dose-only effect, or another doubt; inactive = no such curve, though single readings can be large; an effect the other way counts as inactive or inconclusive.

SMILES	TDP1 cell CPT	TGFb inhibitor	TDP1 cell noCPT	HepG2 viability	TDP1 inh	IL1B secr inh
COc1ccccc1N(C)S(=O)(=O)c1ccc(Cl)c(C(=O)N2CCC2)c1	16.4µM*	9.3%	?	-6.7%	0.7%	16.6
c1cnc(N2CCN(c3nc4ccccc4n4cnnc34)CC2)nc1	-11.8%	2.5%	-22.4%	-18.0%	2.9%	-11.3
COc1cc(NC(=O)CC(c2cccs2)N2Cc3ccccc3C2=O)cc(OC)c1OC (configuration not stated)	23.1µM*	-28.1%	23.1µM*	-31.5%	-2.8%	.
CCCCOc1ccccc1C(=O)NNC(=S)NC(=O)c1ccccc1[N+](=O)[O-]	25.9µM*	-3.9%	18.4µM*	-12.1%	.	67.3
CCCCC(=O)NC(=S)Nc1cccc(NC(=O)c2ccccc2)c1	?	-20.6%	23.1µM*	-31.8%	5.5%	?
Cc1cccc2cc(CN(CC3CCCO3)C(c3nnnn3Cc3ccco3)C(C)C)c(=O)[nH]c12 (configuration not stated)	16.4µM*	?	14.6µM*	7.9%	7.2%	-60.7*
COc1cc(C(O)c2nc3ccccc3s2)cc(OC)c1OC (configuration not stated)	4.11µM*	-6.3%	9.2µM*	-0.2%	1.2%	9.4
Cc1cccc(-c2ocnc2C(=O)Nc2ccccc2C(=O)N2CCCC2)c1	?	-2.7%	?	-31.3%	4.4%	36.1
CCCCn1c(N)c(N(CCOC)C(=O)C(C)N2C(=O)c3ccccc3C2=O)c(=O)[nH]c1=O (configuration not stated)	6.0%	-10.7%	6.1%	-1.1%	-3.9%	-4.2
COc1cc(/C=N/Nc2ccccc2C(F)(F)F)ccc1O	-1.9%	-27.6%	?	-13.8%	0.0%	-8.1
Cc1c(C(C)C)c(=O)n(-c2ccc(S(=O)(=O)NC3CCCCC3)cc2)n1C	5.8µM*	-25.1%	5.17µM*	-21.9%	8.1%	-53.8*
COc1ccc(CNC(=O)C2CCN(c3nnc(-n4cccc4CNc4ccc(C)cc4)s3)CC2)c(OC)c1	16.4µM*	.	13µM*	1.4%	1.0%	.
Cc1cc(C)n(-c2nnc(Nc3ccc(C)c(Cl)c3)c3ccccc23)n1	?	10µM*	8.2µM*	-21.1%	-5.0%	.
CCOc1ccc2nc(N3CCC(C(=O)N4CCN(C5CCCCC5)CC4)CC3)sc2c1	8.2µM*	?	?	-23.1%	2.6%	-1.1
COc1ccc(C(=O)N2CCc3ccccc3C2)cc1S(=O)(=O)N1CCCC1	?	-11.9%	?	-21.8%	.	25.1
CS(=O)(=O)c1ccc2nc(NC(=O)CC3CCCC3)sc2c1	?	-32.0%	13µM*	-29.7%	5.1%	-24.5
CN(C)S(=O)(=O)c1ccc(Cl)c(C(=O)OCC(=O)NC(=O)NC2CCCC2)c1	-12.5%	3.2%	-38.1%	-21.2%	0.0%	9.6
COc1ccc(S(=O)(=O)N2CCC(C(=O)N[C@H](C(=O)NCc3ccccc3)C(C)C)CC2)cc1	25.0%	-1.8%	?	-35.1%	.	19.5
CCCCCC(=O)N1C[C@H](O)[C@@H](n2cc(-c3ccc(F)cc3)nn2)C[C@@H]1c1ccc(OC)cc1	?	?	?	-40.2%	.	?
Cc1ccc(C)n1-c1nnc(N2CCCC(C(=O)NCc3cccc(F)c3)C2)s1 (configuration not stated)	?	?	-16.6%	-17.2%	5.1%	.
COc1cccc(/C=N/NC(=O)c2nc(-c3ccccc3)cc(-c3ccccc3)n2)c1O	11.6µM*	-21.3%	9.2µM*	-30.8%	?	10.8
COc1cc(N=c2ssnc2Cl)cc(OC)c1	10.3µM*	?	13µM*	-3.1%	-2.3%	?
Cc1ccc(S(=O)(=O)N2CCCC(C(=O)NCc3cccnc3)C2)cc1Cl (configuration not stated)	-25.3%	1.6%	?	8.2%	-4.1%	38.3
CC(C)(O)C#Cc1ccc(N2C(c3ccsc3)=Cc3ccc(F)cc3C2c2c[nH]c3ccc(C#N)cc23)cc1 (configuration not stated)	5.17µM*	.	?	.	.	-17.5
O=C(Nc1cccc(Cl)c1)C1CCN(c2nc3ccccc3nc2C(F)(F)F)CC1	?	-18.7%	20.6µM*	-13.2%	5.3%	.
SMILES	TDP1 cell CPT	TGFb inhibitor	TDP1 cell noCPT	HepG2 viability	TDP1 inh	IL1B secr inh
O=C(Nc1cc(-c2nc3cc(Cl)ccc3o2)ccc1Cl)c1cccc2ccccc12	1.1%	-7.4%	-6.9%	-27.1%	4.5%	.
C#CCNC(=O)C[C@@H]1C[C@@]2(C(=O)OCC)CCCC=C2N(Cc2cccc3ccccc23)C1=O	?	.	?	.	.	43.1
O=C(c1cccc(F)c1)N1CCC2(CC1)CN(Cc1ccccc1)C2	-3.5%	.	-6.6%	.	.	.
CCOc1ccccc1NC(=O)Cn1c(=O)n(-c2ccc(C)cc2)c(=O)c2c1cnn2C	?	1.1%	?	0.0%	-2.9%	.
C=CC[C@@H]1C=C[C@H](O/N=C2\c3cc(OC)ccc3O[C@H](c3cccc(OC)c3)[C@H]2O)[C@H](CO)O1	.	.	.	.	6.9%[21 µM]	.
Cc1ccc2oc(=O)n(CCNC(=O)Nc3ccc(Cl)cc3)c2c1	23.1µM*	?	16.4µM*	-5.1%	0.0%	.
COCC(C)n1c(SCc2cc(C(=O)OC)c(C)o2)nc2ccccc2c1=O (configuration not stated)	4.11µM*	-18.4%	5.8µM*	-22.1%	1.9%	-12.6
COc1ccc(CNC(=O)C2Cc3c(-c4cccc(C(C)=O)c4)ccnc3O2)cc1OC (configuration not stated)	?	22.9%	?	-1.0%	.	50.9
COc1ccc(CNC(=O)C2CCN(c3nnc(-n4c(C)ccc4C)s3)CC2)c(OC)c1	?	.	16.4µM*	-25.1%	7.6%	.
CCN1C(=O)CC(N2CCN(c3ccc(C(=O)c4ccccc4)cc3)CC2)C1=O (configuration not stated)	?	-23.0%	23.1µM*	-23.0%	6.1%	-28.0
CCc1ccc(C(=O)Nc2nc3ccccc3[nH]2)cc1	18.4µM*	-12.8%	11.6µM*	-62.3%	-5.2%	-0.1
C=C(C)C(=O)Nc1cccc(C2=NOC3(C2)C[C@@H](C(N)=O)N(C(=O)CC(c2ccccc2)c2ccccc2)C3)c1 (some centres not stated)	?	-74.3%	1.9%	1.5%	17.8µM*	-22.1
CC(CC(=O)Nc1nccs1)c1ccccc1 (configuration not stated)	3.1%	2.1%	?	-16.7%	.	-14.3
COc1ccc2c(c1)CCC1=C2NC(=S)NC1c1ccc(N(C)C)cc1 (configuration not stated)	?	-22.4%	16.4µM*	-21.8%	11.9%	-17.0
CCc1cc(Br)ccc1NC(=S)NCCc1ccccc1	?	?	20.6µM*	-35.9%	0.4%	?
COc1ccc(CC(=O)N2CCN(c3ccc(F)cc3)CC2)cc1	-28.8%	-2.2%	?	-12.2%	3.2%	18.7
